# From PubChem BioAssay AID927 (National Center for Advancing Translational Sciences (NCATS), 2007)
# In all, about 60,000 compounds went through this assay and about 65 (0.1%) were called active. Calls come from the whole dose curve; as a rule, active = well fitted inhibition curve with a large enough effect; inconclusive = small, poorly fitted or top-dose-only effect; inactive = no such curve, though single readings can be large or run the other way. What follows is part of a selection rich in actives, with near analogues and random picks from the rest.
# Biological target: Ubiquitin carboxyl-terminal hydrolase 2 (Homo sapiens) (UniProt O75604)
# Sequence (O75604 whole entry, looked up): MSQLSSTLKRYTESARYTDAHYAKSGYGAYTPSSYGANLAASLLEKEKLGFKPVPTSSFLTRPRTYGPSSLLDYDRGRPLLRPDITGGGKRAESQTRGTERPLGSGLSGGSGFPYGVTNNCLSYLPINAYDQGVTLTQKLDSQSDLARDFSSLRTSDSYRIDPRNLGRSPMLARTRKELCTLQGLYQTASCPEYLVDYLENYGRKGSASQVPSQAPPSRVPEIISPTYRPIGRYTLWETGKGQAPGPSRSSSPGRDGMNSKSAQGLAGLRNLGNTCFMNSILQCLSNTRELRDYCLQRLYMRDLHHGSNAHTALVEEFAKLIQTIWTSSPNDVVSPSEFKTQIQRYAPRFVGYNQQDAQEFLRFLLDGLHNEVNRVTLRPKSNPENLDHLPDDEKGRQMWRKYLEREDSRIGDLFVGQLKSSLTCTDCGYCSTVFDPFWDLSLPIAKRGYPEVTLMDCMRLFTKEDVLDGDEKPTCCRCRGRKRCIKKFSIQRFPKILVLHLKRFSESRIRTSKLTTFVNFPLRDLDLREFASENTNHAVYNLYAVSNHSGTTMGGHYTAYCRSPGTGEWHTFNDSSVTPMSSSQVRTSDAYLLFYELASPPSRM
# Experiment: qHTS Assay for Inhibitors of Ubiquitin-specific Protease USP2a; note: nearly all actives have a fitted effect of over 60% in size
# Conditions: USP2a enzymatic assay; Potency: qHTS inhibition; series mostly up to 38.3 µM; activity change, negative = inhibition: at the top concentration
# From the text: NIH Molecular Libraries Screening Centers Network [MLSCN]
# NIH Chemical Genomics Center [NCGC]
# PI Name: Nicholson, Ben. Progenra Inc, Malvern, PA
# Homeostasis of cellular proteins is maintained through a combination of synthesis and degradation. The pathway that accounts for the majority of protein degradation is the ubiquitin-proteasomal pathway. Ubiquitin (Ub) is highly conserved in all cells and the generation of a multi-Ub chain typically targets proteins for degradation by the proteasome. However, ubiquitination is highly reversible and dynamic. Deubiquitination, the reverse process, is catalyzed through the action of enzymes referred to as isopeptidases or deubiquitinating enzymes (DUBs). This group of enzymes is collectively responsible for maintaining adequate pools of free ubiquitin and regulating the ubiquitination status of cellular proteins. The class of DUBs referred to as the ubiquitin-specific proteases (USP) family functions endoproteolytically to cleave Ub chains from a wide range of protein substrates. USP2a deubiquitinates fatty acid synthase (FASN) which has recently been identified as an emerging oncology target. To identify inhibitors of USP2a a cell-free assay was employed.
# The reporter enzyme chosen is phospholipase A2 (PLA2), which has an absolute requirement for a free amino terminus. Thus, fusion of a UBL to the N-terminus of PLA2 inactivates PLA2. When the UBL-PLA2 reporter enzyme is cleaved by USP2, the activated reporter can subsequently act on its substrate, which is the commercially available NBD C6-HPC (Invitrogen). Thus, this coupled assay gives a fluorescent read-out, which is generated through the cleavage of the PLA2 reporter enzyme. The assay, developed by Progenra, Inc. uses Ub-PLA2 and USP2a at near equal and low (nM) amounts and has been licensed for sale by LifeSensors, Inc. as the Ub-IsoPro1 kit.
# NCGC Assay Protocol Summary:
# The assay buffer, prepared fresh at the day of the assay, contains 20mM Tris-HCl pH 8.0, 2mM CaCl2, 2mM beta-Mercaptoethanol, 0.1% DMSO. 3ul of 40nM (20nM final) USP2 core, which is stored on ice, is dispensed into a medium-binding black solid Kalypsys 1,536 well plate using the Kalypsys dispenser. The assay plate is then pinned with 23nL compound with the Kalypsys pintool in columns 5-48. The controls are pinned as follows: column 1&2 two-fold dilutions of 2M NEM in duplicate; column 3 DMSO; column 4 2M NEM (final concentration 38.2mM). The assay plate is incubated at RT for 30min. Subsequently, 3uL of 40nM (20nM final) Ub-PLA2 and 40uM (20uM final) NBD C6-HPC (stored on ice and protected from light) were dispensed into the plate using the Kalypsys dispenser. Plates were read immediately (0 Hour) on an Envision (Perkin Elmer) plate reader using the following wavelengths Ex 460nm /Em 535nm. Then, the assay plates were incubated for 2.5 hours and read again on the Envision using the same settings
# Data were normalized to the to AC100 inhibition (NEM). Concentration-response curves were fitted to the normalized data and the concentration-response curves were then classified based on curve quality (r2), response magnitude and degree of measured activity. The time zero reading was used to flag fluorescence artifacts.
# Keywords: ubiquitination, deubiquitination, proteases, profluorescent, MLSMR, MLSCN, NIH Roadmap, qHTS, NCGC
# Potency is the fitted concentration of half-maximal effect.
SMILES,"activity change, negative = inhibition",Potency
COC(=O)COc1ccc(S(=O)(=O)N2CCOCC2)cc1,3.69% (inactive),
C=C1C(=O)C23C(O)C1CCC2[C@]12COC3(O)C(O)C1C(C)(C)CC[C@H]2O (stereo partly drawn),37.5% (inactive),
C=C[C@](C)(O)CCC1C(=C)CCC2[C@@](C)(CO)CCC[C@@]12C (stereo partly drawn),1.55% (inactive),
CC(NC(=O)Nc1ccccc1)c1ccccc1 (stereo not drawn),1.41% (inactive),
Nc1nc2nc(Cl)[nH]c2c(=O)[nH]1,18.5% (inactive),
CC(=O)OC1CCC2(O)CC1(C)CCC1C2CC1(C)C (stereo not drawn),6.57% (inactive),
Cc1cc(C)c(C#N)c(SCc2ccc3c(c2)OCO3)n1,-11.2% (inactive),
Cc1ccccc1-c1nc(N(C)Cc2ccco2)c2ccccc2n1,-9.88% (inactive),
Cc1cccc(CC(=O)Nc2c3c(nn2-c2cccc(Cl)c2)CS(=O)C3)c1 (stereo not drawn),7.15% (inactive),
CCOC(=O)CSc1nc2c(c(=O)n(Cc3ccccc3Cl)c(=O)n2C)n1C,-0.387% (inactive),
O=C1C2(c3ccccc3)CN(CCCO)CC1(c1ccccc1)CN(CCCO)C2,-3% (inactive),
COC(=O)Nc1ncc(CN2C(=O)c3ccccc3C2=O)s1,12% (inactive),
CC(C)NC(=O)N1CCC2(CC1)CCN(C(=O)c1cccn1C)CC2,8.09% (inactive),
Cc1c(O)cc(O)c2c(=O)c(-c3ccc(O)cc3)coc12,-6.86% (inactive),
Cc1nc2nc(COc3ccccc3)[nH]n2c(=O)c1C,-5.15% (inactive),
CCOC(=O)[C@H]1CCC[C@@H](NS(=O)(=O)c2ccc(NC(C)=O)cc2)C1,5.45% (inactive),
CC(=O)c1c(N2CCOCC2)nc(=S)n(-c2cc(C)ccc2C)c1C,-3.02% (inactive),
CC(C)(C)c1ccc(C(=O)CSc2ncn[nH]2)cc1,-4.94% (inactive),
CC(=O)NS(=O)(=O)c1ccccc1,2.74% (inactive),
CSCCC1NC2(C(=O)Nc3ccc(Cl)cc32)[C@@H]2C(=O)N(C3CCCC3)C(=O)[C@H]12 (stereo partly drawn),52.4% (inactive),
CC(C)NC(=O)N1CC[C@@]2(CCCN(C(=O)c3cccn3C)C2)C1,15.7% (inactive),
Oc1cc(O)c2c(c1)OC(c1ccc(O)c(O)c1)C(O)C2 (stereo not drawn),12.9% (inactive),
CCC12CN3CC(CC)(CN(C1)C31C(=O)N(C)c3ccc(C)cc31)C2=O (stereo not drawn),0.969% (inactive),

SMILES,"activity change, negative = inhibition",Potency
COc1ccc(C2C(C#N)=C(N)Oc3n[nH]c(C)c32)cc1CN1CCN(c2ccc(F)cc2)CC1 (stereo not drawn),11% (inactive),
CC1(C)C(=O)Nc2ccccc2N1C(=O)COC(=O)Cn1cnc2ccccc2c1=O,4.1% (inactive),
CCOC(=O)N1CCN(C(=O)COc2ccc(Br)cc2)CC1,10.7% [at 7.66 µM] (inactive),
CC1C(O)CC2C(C(=O)O)=CO[C@@H](O[C@H]3OC(CO)C(O)C(O)C3O)C21 (stereo partly drawn),-4.3% (inactive),
CCCN1Cc2cccc(C(=O)NCc3ccccc3)c2C1=O,6.55% (inactive),
O=C(NCc1cccnc1)c1cn(-c2ccccc2)nc1-c1cccs1,28.9% (inactive),
COc1cccc(C2/C(=C(/O)c3ccc(F)cc3)C(=O)C(=O)N2CCN(C)C)c1 (stereo not drawn),4.13% [at 7.66 µM] (inactive),
c1cncc(CNc2ccnc(-c3ccc4c(c3)OCO4)n2)c1,23.9% (inactive),
COC(=O)c1cccc(NC(=O)CN2CCC(NC(=O)c3cc(OC)c(OC)c(OC)c3)CC2)c1,20.6% (inactive),
NC(=O)C1CC=CCC1C(=O)OCC(Cl)=C(Cl)Cl (stereo not drawn),12.5% (inactive),
CCOc1cccc(C(=O)Nc2cccnc2)c1,3.24% (inactive),
O=C(O)c1ccc(F)c(S(=O)(=O)Nc2ccccc2)c1,-5.39% (inactive),
COCCCN1C(=O)c2ccc(C(=O)Nc3ccc(OC)cc3OC)cc2C1=O,13.4% (inactive),
CC1(C)Cc2ccccc2-c2nnc(-c3cccc(O)c3)n21,-2.73% (inactive),
O=C(c1ccc(=O)[nH]c1)N(Cc1ccco1)C1(C(=O)NC2CCCCC2)CCCCC1,10.6% (inactive),
COc1ccc(-c2ccc(-c3noc(-c4ccncc4)n3)c(OC)n2)cc1,21.4% (inactive),
CCCS(=O)(=O)N1CCCC(C(=O)NCCN2CCCCC2C)C1 (stereo not drawn),-14% (inactive),
C/C=C(/C)C(=O)OC1Cc2c(ccc3ccc(=O)oc23)OC1(C)C (stereo not drawn),-1.14% (inactive),
Cc1ccc2c(CSc3nncs3)cc(=O)oc2c1,35.6% (inactive),
CCS(=O)(=O)N1CCCC(C(=O)NCCCN(C)Cc2ccccc2)C1 (stereo not drawn),4.58% (inactive),
CCOC(=O)C(CCOc1cccc(CC)c1)C(=O)OCC,-5.22% (inactive),
CCOC(=O)C1=C(C)NC(C)=C(C(=O)OCC)C1C1=COCCO1,-3.29% (inactive),
Cc1c(NC(=O)Nc2ccccc2Cl)sc(=S)n1C,-28.8% (inactive),

SMILES,"activity change, negative = inhibition",Potency
O=S(=O)(NCc1ccc2c(c1)OCO2)c1cccc2nsnc12,-1.28% (inactive),
Cc1ccc2nc(-c3ccc(SCC(=O)Nc4cc(C)on4)nc3)[nH]c2c1,33.2% (inactive),
CCCC(CCC(=O)OC)(C(=O)OCC)c1csc(N)n1 (stereo not drawn),-12.5% (inactive),
CCCCCCOC(=O)NCC(O)c1ccccc1 (stereo not drawn),7.61% (inactive),
CCOC(=O)c1ccc(NC(=O)CSc2nnc(COc3ccccc3OC)n2C)cc1,9.55% (inactive),
O=C(NCc1ccc(Cl)c(Cl)c1)c1cccnc1,8.48% [at 7.66 µM] (inactive),
CCC(CCC(C)C1CCC2C3CC=C4CC(O)CC[C@@]4(C)C3CC[C@@]12C)C(C)C (stereo partly drawn),-2.58% (inactive),
CCOC(=O)N1CCN(C(=O)CN(c2ccc(C)c(C)c2)S(=O)(=O)c2ccccc2)CC1,18.3% (inactive),
CC[C@@H]1Cc2cc(O)ccc2C2=C1c1ccc(O)cc1C[C@H]2CC,,25.1 µM (active)
CC(=O)c1c(N2CCOCC2)nc(=S)n(Cc2ccccc2)c1C,3.47% (inactive),
COc1cc(OC)c2c(c1Cl)OC1(C2=O)C(O)=CC(=O)CC1C (stereo not drawn),7.89% (inactive),
Cn1cc(-c2nc3cnc(N4CCNCC4)nc3n(CCC#N)c2=O)c2ccccc21,212% (inactive),
CCCNc1ncnc2sc(C)c(C)c12,-3.55% (inactive),
CC(=O)C1C(c2cccc(Oc3ccccc3)c2)NC(=O)NC1(O)C(F)(F)F (stereo not drawn),9.93% (inactive),
O=C(Nc1cccc(F)c1)N1CC2(CCN(C(=O)c3csnn3)CC2)C1,12.9% (inactive),
COc1ccc(N(C(=O)c2cccnc2)S(=O)(=O)c2ccc3c(c2)n(C)c(=O)n3C)cc1,2.22% (inactive),
CC(=O)OCC(=O)[C@@]1(O)CCC2C3CCC4=CC(=O)CC[C@]4(C)C3C(=O)C[C@]21C (stereo partly drawn),-9.52% (inactive),
Cc1cccc(C(=O)Nc2ccc(CC(=O)O)cc2)c1,3% (inactive),
COc1c2c(cc3occ(-c4ccc5c(c4)OCO5)c(=O)c13)OC(C)(C)C=C2,-26.3% (inactive),
Oc1ccc2c(c1)OCC1c3cc4c(cc3OC21)OCO4 (stereo not drawn),-11.2% (inactive),
O=c1c2ccccc2oc2nc(C3CCCCC3)n(Cc3ccco3)c(=O)c12,0.85% (inactive),
CC(C)c1nnc(NC(=O)C2CCCN2S(=O)(=O)c2ccc(Cl)cc2)s1 (stereo not drawn),9% (inactive),
